Measurements: PubChem BioAssay (Tox21)
Records with an inconclusive call do not appear. The source made the active and inactive calls. Unless noted, the call rests on the fitted dose curve; in most records, active means well fitted curve in the direction sought with a large enough effect in the repeat runs; inconclusive means weak or mixed curves; inactive means no such curve, though single readings can be large; an effect the other way counts as inactive or inconclusive.

Tests used:
[1] = qHTS assay to identify small molecule antagonists of the retinoid acid receptor (RAR) signaling pathway - cell viability counter screen (AID 1159551); further: nearly all actives have a fitted effect of over 35% in size
How it was run: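 Cytotoxicity counter screen in C3RL4 cells: 6 h compound exposure with 1 uM retinol (final), viability from cellular ATP by luminescence.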

[2] = qHTS assay to identify small molecule antagonists of the retinoic acid receptor (RAR) signaling pathway (AID 1159552; further: nearly all actives have a fitted effect of over 50% in size)
How it was run: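 Using a RARE-driven luciferase construct in C3RL4 cells, retinol at 1 uM final provided the agonist stimulus while compounds were co-applied. After 6 hours at 37 C, luminescence was recorded to flag inhibitors of retinol signaling.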

[3] = qHTS assay to identify small molecule agonists of the retinoic acid receptor (RAR) signaling pathway (AID 1159553)
How it was run: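 Agonist activity was scored in C3RL4 cells bearing a retinoic acid response element luciferase construct. Cells were treated with compounds for 6 hr at 37 C, and luciferase signal was measured as luminescence.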

[4] = qHTS assay to identify small molecule antagonists of the estrogen related receptor (ERR) signaling pathway from Tox21 library - cell viability counter screen (AID 1224834); further: nearly all actives have a fitted effect of over 30% in size
How it was run: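 Cytotoxicity of test substances is gauged in the same ERR cells used for the antagonist screen, after 17.5 h of compound treatment at 37 C, by CellTiter-Fluor fluorescence measured after 30 min.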

[5] = molecular target: Luciferin 4-monooxygenase (Photinus pyralis) (UniProt P08659); experiment: qHTS assay to identify small molecule inhibitors of firefly luciferase (AID 1224835); further: nearly all actives have a fitted effect of over 25% in size
How it was run: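 Biochemical qHTS: compounds run as interplate titrations against purified firefly enzyme, with D-luciferin and ATP each at its KM concentration. Light output recorded by CCD imaging.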

[6] = qHTS assay to identify small molecule agonists of the constitutive androstane receptor (CAR) signaling pathway - cell viability counter screen (AID 1224836); further: nearly all actives have a fitted effect of over 45% in size
How it was run: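 Multiplexed viability check: HepG2-CYP2B6-hCAR cells, 15-point compound dosing, 0.75 uM PK11195 final, 23 h at 37 C, CellTiter-Fluor fluorescence.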

[7] = qHTS assay to identify small molecule antagonists of the constitutive androstane receptor (CAR) signaling pathway - cell viability counter screen (AID 1224837); further: nearly all actives have a fitted effect of over 45% in size
How it was run: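 Multiplexed cytotoxicity read-out for the CAR antagonist screen: double-stable HepG2-CYP2B6-hCAR cells co-treated with 50 nM CITCO (final) and compound over 15 concentrations, incubated 23 hr, then assessed by CellTiter-Fluor fluorescence.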

[8] = qHTS assay to identify small molecule antagonists of the estrogen related receptor signaling pathway with the pleiotropic PPARgamma coactivator (PGC) from Tox21 10K library - cell viability counter screen (AID 1224840; active means well fitted cell-killing curve with a large enough effect in the repeat runs, not every such curve was filed as active; further: nearly all actives have a fitted effect of over 40% in size)
How it was run: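 Step one, plate 2,000 PGC/ERR cells per well; step two, incubate 6 h at 37 C/5% CO2; step three, pin-transfer compounds; step four, incubate 17.5 h; step five, add CellTiter-Fluor and read fluorescence after 30 min.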

[9] = qHTS assay to identify small molecule agonists of the estrogen related receptor signaling pathway with the pleiotropic PPARgamma coactivator (PGC) from Tox21 10K library (AID 1224842); further: nearly all actives have a fitted effect of over 15% in size
How it was run: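 PGC/ERR reporter cell line, 2,000 cells per well, incubated 6 h at 37 C before 23 nL compound in DMSO was added. After 18 h at 37 C, One-Glo luminescence read following 30 min at room temperature.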

[10] = qHTS assay to identify small molecule agonists of the hypoxia (HIF-1) signaling pathway - cell viability counter screen (AID 1224844; calls by dose curve; further: nearly all actives have a fitted effect of over 50% in size)
How it was run: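 Tox21 10K compounds were added to HRE-bla ME-180 cells (0.5% dialyzed FBS) and incubated 17 hrs at 37C; ATP-based CellTiter-Glo luminescence then reported cell viability in the same wells.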

[11] = qHTS assay to identify small molecule agonists of H2AX (AID 1224845; active means well fitted activation curve with a large enough effect in the signal ratio in the repeat runs, not every such curve was filed as active; the % refers to the signal ratio)
How it was run: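 Wild-type CHO-K1 cells, plated overnight, exposed 3hr at 37C to 15 concentrations (0.76% DMSO final). Lysed, then HTRF anti-pH2AX (S139) cryptate and anti-H2AX-d2 antibodies, 24 hr room temperature; 665/620 nm emission read.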

[12] = qHTS assay to identify small molecule agonists of H2AX - cell viability counter screen (AID 1224847; calls by dose curve; further: top concentration of the series differs between compounds; nearly all actives have a fitted effect of over 30% in size)
How it was run: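 After overnight plating of 1000 CHO-K1 cells per well, a 15-concentration compound series was applied for 3 hr at 37C. Luminescence from CellTiter-Glo, read following 30 min at room temperature, reflected cell viability.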

[13] = qHTS assay to identify small molecule antagonists of the estrogen related receptor (ERR) signaling pathway from Tox21 library (AID 1224848); further: nearly all actives have a fitted effect of over 50% in size
How it was run: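 Luminescent reporter read-out (ONE-Glo) from NTP's ERR cell line after 18 h treatment at 37 C with DMSO-dissolved Tox21 compounds; cells pre-plated 6 h beforehand at 2,000 per well.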

[14] = qHTS assay to identify small molecule agonists of the estrogen related receptor (ERR) signaling pathway from Tox21 library (AID 1224849; calls by dose curve; further: nearly all actives have a fitted effect of over 15% in size); settings: ERR reporter cell line, ONE-Glo luciferase, 18 h; at 92.4 µM (top of the series) unless noted
How it was run: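 Agonist signal is luciferase luminescence from an ERR reporter cell line treated 18 h at 37 C with DMSO-dissolved compounds, read 30 min after ONE-Glo addition at room temperature.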

[15] = qHTS RealTime-Glo MT Cell Viability Assay in HepG2 cells - 24 hour (AID 1224867); further: nearly all actives have a fitted effect of over 50% in size
How it was run: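 HepG2 cells were seeded at 600 cells/well together with NanoLuc luciferase and a cell-permeant prosubstrate, preincubated 5 h at 37 C/5% CO2, then pin-dosed with compounds in DMSO. Nonlytic luminescence from viable cells was read at each time point.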

[16] = molecular target: Thyrotropin receptor (Homo sapiens) (UniProt P16473); experiment: qHTS assay to identify small molecule agonists of the thyroid stimulating hormone receptor (TSHR) signaling pathway (AID 1224843; calls by dose curve; further: nearly all actives have a fitted effect of over 45% in size; further: potency means the concentration at half of the fitted maximal effect)
How it was run: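 Steps: seed 800 TSHR-HEK293 cells per well; add test compound and hold 30 min at ambient temperature; dispense cAMP-d2 then anti-cAMP cryptate; incubate 1 h at ambient; measure fluorescence intensity.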

[17] = qHTS assay to identify small molecule agonists of the hypoxia (HIF-1) signaling pathway (AID 1224846; active means well fitted activation curve with a large enough effect in the signal ratio in the repeat runs, not every such curve was filed as active; the % refers to the signal ratio)
How it was run: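 Steps: seed ME-180 HRE-bla cells (2,000/well, 0.5% dialyzed FBS); incubate 5 hrs at 37C; pin-transfer compounds or DMSO; incubate 17 hrs; add LiveBLAzer B/G substrate CCF4-AM; measure reporter activation by FRET.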

[18] = molecular target: Nuclear receptor subfamily 1 group I member 3 (Homo sapiens) (UniProt Q14994); experiment: qHTS assay to identify small molecule agonists of the constitutive androstane receptor (CAR) signaling pathway (AID 1224839);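 further: HepG2 cells stably carrying human CAR and a CYP2B6 luciferase reporter; nearly all actives have a fitted effect of over 15% in size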
How it was run: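 Using human hepatoma HepG2 cells engineered with hCAR and a CYP2B6-2.2kb reporter, 15-concentration compound series were incubated 24 h alongside PK11195 at 0.75 uM final, with luminescence quantified afterwards.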

[19] = qHTS assay to identify small molecule antagonists of the estrogen related receptor signaling pathway with the pleiotropic PPARgamma coactivator (PGC) from Tox21 10K library (AID 1224841; call rule not given here)
How it was run: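 Antagonism in this quantitative HTS is taken from loss of luciferase signal in PGC/ERR cells. Cells (2,000/well) are treated with compounds in DMSO after a 6 h settling period and read by One-Glo luminescence after 18 h.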
On the % scale 0 is the no-effect control and ±100 the full control effect.

Chain of Thyrotropin receptor (Homo sapiens) (P16473 whole entry, looked up): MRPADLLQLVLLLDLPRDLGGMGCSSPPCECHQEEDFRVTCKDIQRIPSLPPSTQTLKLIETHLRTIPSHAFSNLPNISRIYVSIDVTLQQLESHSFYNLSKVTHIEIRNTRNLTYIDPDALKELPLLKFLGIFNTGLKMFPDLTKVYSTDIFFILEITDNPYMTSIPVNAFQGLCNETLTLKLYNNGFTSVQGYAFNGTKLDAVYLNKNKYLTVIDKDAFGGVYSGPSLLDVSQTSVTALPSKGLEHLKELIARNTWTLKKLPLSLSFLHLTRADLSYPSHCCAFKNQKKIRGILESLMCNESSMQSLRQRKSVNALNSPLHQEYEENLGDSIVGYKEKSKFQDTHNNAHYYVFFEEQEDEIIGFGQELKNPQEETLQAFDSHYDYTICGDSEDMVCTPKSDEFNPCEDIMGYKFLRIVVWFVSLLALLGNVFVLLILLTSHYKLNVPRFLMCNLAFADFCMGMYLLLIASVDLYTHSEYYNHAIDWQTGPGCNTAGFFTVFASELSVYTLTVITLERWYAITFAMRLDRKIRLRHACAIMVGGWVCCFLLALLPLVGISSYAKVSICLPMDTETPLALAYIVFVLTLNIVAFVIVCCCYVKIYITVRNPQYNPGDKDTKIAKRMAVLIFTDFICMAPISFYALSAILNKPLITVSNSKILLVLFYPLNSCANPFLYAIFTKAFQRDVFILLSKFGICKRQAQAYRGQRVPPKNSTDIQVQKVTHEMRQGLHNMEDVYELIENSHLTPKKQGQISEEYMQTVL
Chain of Luciferin 4-monooxygenase (Photinus pyralis) (P08659 whole entry, looked up): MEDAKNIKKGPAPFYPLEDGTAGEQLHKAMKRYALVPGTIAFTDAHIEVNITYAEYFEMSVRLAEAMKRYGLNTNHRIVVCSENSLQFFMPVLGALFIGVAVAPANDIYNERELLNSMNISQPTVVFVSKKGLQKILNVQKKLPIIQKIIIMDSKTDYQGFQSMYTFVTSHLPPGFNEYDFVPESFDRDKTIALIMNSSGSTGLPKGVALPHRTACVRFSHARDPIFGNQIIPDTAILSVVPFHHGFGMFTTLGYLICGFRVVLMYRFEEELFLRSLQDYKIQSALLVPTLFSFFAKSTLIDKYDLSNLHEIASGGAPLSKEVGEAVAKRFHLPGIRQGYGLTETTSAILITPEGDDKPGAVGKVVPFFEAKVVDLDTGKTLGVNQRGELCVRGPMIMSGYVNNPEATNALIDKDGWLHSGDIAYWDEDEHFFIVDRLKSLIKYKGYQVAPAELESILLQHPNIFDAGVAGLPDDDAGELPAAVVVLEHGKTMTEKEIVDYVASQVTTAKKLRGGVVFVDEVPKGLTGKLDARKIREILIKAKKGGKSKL
Chain of Nuclear receptor subfamily 1 group I member 3 (Homo sapiens) (Q14994 whole entry, looked up): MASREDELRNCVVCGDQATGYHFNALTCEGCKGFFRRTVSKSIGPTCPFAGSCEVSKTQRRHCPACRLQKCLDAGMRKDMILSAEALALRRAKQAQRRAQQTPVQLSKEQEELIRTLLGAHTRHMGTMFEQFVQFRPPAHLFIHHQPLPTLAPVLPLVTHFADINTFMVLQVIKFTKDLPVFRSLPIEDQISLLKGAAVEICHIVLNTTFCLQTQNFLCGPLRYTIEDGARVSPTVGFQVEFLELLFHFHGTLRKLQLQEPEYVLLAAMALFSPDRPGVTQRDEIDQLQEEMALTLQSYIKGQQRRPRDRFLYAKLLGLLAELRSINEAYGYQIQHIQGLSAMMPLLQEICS

CCCCCC(CC)OC(=O)CCCOc1ccc(Cl)cc1Cl (stereo not drawn)
inactive: outcome [1] | outcome [2] | Potency [3] | outcome [4] | Potency [5] | outcome [6] | outcome [7] | outcome [8] | Potency [9] | outcome [10] | outcome [11] | outcome [12] | outcome [13] | activity change, positive = activation [14] 6.42% | outcome [15]

CCCCCCCCCCCCCCCCN(C)C
inactive: activity change, negative = cytotoxicity [1] 0.211% [at 8.39 µM] | activity, negative = inhibition [2] 3.34% [at 8.39 µM] | activation [3] -0.996% [at 8.36 µM] | viability change, negative = cytotoxic [4] 0.965% [at 8.39 µM] | activity change, negative = inhibition [5] 3.25% [at 10.5 µM] | viability change, negative = cytotoxic [6] 4.94% [at 8.39 µM] | activity change, negative = cytotoxicity [7] 4.91% [at 8.39 µM] | viability change, negative = cytotoxic [8] 6.95% [at 8.39 µM] | activation [16] -17.9% [at 8.39 µM] | activity change, negative = cytotoxicity [10] -5.55% [at 6.97 µM] | activation (H2AX phosphorylation) [11] 1.56% [at 14 µM] | activity change, negative = cytotoxicity [12] -3.36% [at 14 µM] | activity change, negative = cytotoxicity [15] -0.0663% [at 6.97 µM]

CCCCCCCCCCCCCCBr
inactive: outcome [1] | outcome [2] | Potency [3] | outcome [4] | Potency [5] | outcome [6] | outcome [7] | outcome [8] | Potency [16] | outcome [10] | outcome [11] | outcome [17] | outcome [12] | outcome [15]

CCOC(=O)CC
inactive: outcome [1] | outcome [2] | Potency [3] | outcome [4] | Potency [5] | outcome [6] | outcome [7] | Potency [18] | outcome [8] | outcome [10] | outcome [11] | outcome [12] | outcome [15]

CC(C)(Sc1cc(C(C)(C)C)c(O)c(C(C)(C)C)c1)Sc1cc(C(C)(C)C)c(O)c(C(C)(C)C)c1
inactive: outcome [1] | outcome [2] | Potency [3] | outcome [4] | Potency [5] | outcome [6] | outcome [7] | outcome [8] | Potency [19] | Potency [9] | Potency [16] | outcome [10] | outcome [11] | outcome [12] | outcome [13] | activity change, positive = activation [14] 3.41% [at 42.5 µM] | outcome [15]

O=S(=O)(O)c1cc(I)c(O)c2ncccc12
inactive: outcome [1] | outcome [2] | Potency [3] | outcome [4] | Potency [5] | outcome [6] | outcome [7] | outcome [8] | Potency [19] | Potency [9] | Potency [16] | outcome [10] | outcome [12] | outcome [13] | activity change, positive = activation [14] 2.69% [at 42.5 µM] | outcome [15]

CCCCC(CC)COC(=O)CC#N (stereo not drawn)
inactive: outcome [1] | outcome [2] | Potency [3] | outcome [4] | Potency [5] | outcome [6] | outcome [7] | outcome [8] | Potency [19] | Potency [9] | Potency [16] | outcome [10] | outcome [11] | outcome [17] | outcome [12] | outcome [13] | activity change, positive = activation [14] -0.23% | outcome [15]

C/C=C(\C)C=O
inactive: outcome [1] | outcome [2] | Potency [3] | outcome [4] | Potency [5] | outcome [6] | outcome [7] | outcome [8] | Potency [16] | outcome [10] | outcome [11] | outcome [17] | outcome [12] | outcome [15]

CNC(=O)c1c(I)c(NC(C)=O)c(I)c(C(=O)O)c1I
inactive: outcome [1] | outcome [2] | Potency [3] | outcome [4] | Potency [5] | outcome [6] | outcome [7] | outcome [8] | Potency [19] | Potency [9] | outcome [11] | outcome [17] | outcome [12] | outcome [13] | activity change, positive = activation [14] 2.26% [at 42.5 µM] | outcome [15]

Cc1cc(=O)oc2cc(O[C@@H]3SC[C@@H](O)[C@H](O)[C@H]3O)ccc12
inactive: outcome [1] | outcome [2] | Potency [3] | outcome [4] | Potency [5] | outcome [6] | outcome [7] | outcome [8] | Potency [16] | outcome [10] | outcome [11] | outcome [17] | outcome [12] | outcome [15]

CCN1CCN(C(=O)N[C@@H](C(=O)N[C@@H]2C(=O)N3C(C(=O)O)=C(CSc4nnnn4C)CS[C@H]23)c2ccc(O)cc2)C(=O)C1=O
inactive: outcome [1] | outcome [2] | Potency [3] | outcome [4] | Potency [5] | outcome [6] | outcome [7] | outcome [8] | Potency [16] | outcome [10] | outcome [11] | outcome [17] | outcome [12] | outcome [15]

C=CC(=O)CC
inactive: outcome [1] | outcome [2] | Potency [3] | outcome [4] | Potency [5] | outcome [6] | outcome [7] | outcome [8] | Potency [19] | Potency [9] | Potency [16] | outcome [10] | outcome [11] | outcome [17] | outcome [12] | outcome [13] | activity change, positive = activation [14] -1.79% | outcome [15]

CC[C@@]1(c2ccccc2)NC(=O)N(C)C1=O
inactive: outcome [1] | outcome [2] | Potency [3] | outcome [4] | Potency [5] | outcome [6] | outcome [7] | outcome [8] | Potency [19] | Potency [9] | Potency [16] | outcome [10] | outcome [11] | outcome [12] | outcome [13] | activity change, positive = activation [14] 3.28% [at 42.5 µM] | outcome [15]

Cc1ccc(O)c(C(=O)c2ccccc2)c1
inactive: outcome [1] | outcome [2] | Potency [3] | outcome [4] | Potency [5] | outcome [6] | outcome [7] | outcome [8] | Potency [19] | Potency [16] | outcome [10] | outcome [11] | outcome [13] | activity change, positive = activation [14] -3.28% | outcome [15]

CC(=O)/C=C/C=C1/C2CCC(C2)C1(C)C (stereo not drawn)
active: Potency [16] 18.8 µM
inactive: outcome [1] | outcome [2] | Potency [3] | outcome [4] | Potency [5] | outcome [6] | outcome [7] | outcome [8] | outcome [10] | outcome [11] | outcome [17] | outcome [12] | outcome [15]
